Results reported in PubChem BioAssay (NCATS).
Inconclusive results are not listed. Active and inactive are the calls of the source. Calls come from the whole dose curve; as a rule, active = well fitted curve in the direction sought with a large enough effect; inconclusive = small, poorly fitted or top-dose-only effect, or another doubt; inactive = no such curve, though single readings can be large; an effect the other way counts as inactive or inconclusive.

Experiments:
[1] = target: Glutathione peroxidase 1 (Homo sapiens) (UniProt P07203); assay: Primary qHTS Assay for Inhibitors of Recombinant Selenoprotein Glutathione Peroxidase 1 (GPX1) (AID 1845191); note: nearly all actives have a fitted effect of over 65% in size; for activity, negative = inhibition: % is set by controls: 0 for no effect and ±100 for the full control effect
Summary of the method: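 10 nM GPX1 + cpd, 30 min RT; start w/ 1 mM GSH, 0.5 mM cumene hydroperoxide, 0.5 mM NADPH, 100 nM GR, 0.01% BSA; buffer 50 mM Tris-HCl pH 7.5, 2 mM EDTA, 150 mM NaCl; Fl 340/450, 0 & 15 min.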

[2] = target: Phospholipid hydroperoxide glutathione peroxidase GPX4 (Homo sapiens) (UniProt P36969); assay: Primary qHTS Assay for Inhibitors of Recombinant Selenoprotein Glutathione Peroxidase 4 (GPX4) (AID 1845192); note: nearly all actives have a fitted effect of over 65% in size; for activity change, negative = inhibition: series mostly up to about 50 µM; % is set by controls: 0 for no effect and ±100 for the full control effect
Summary of the method: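 NADPH consumption, followed by fluorescence at 340/450 nm between 0 and 15 min, reports GPX4 activity via coupled glutathione reductase (100 nM). Enzyme 200 nM was pre-exposed to compound 30 min; 0.5 mM cumene hydroperoxide and 1 mM GSH served as substrates.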

[3] = target: Luciferin 4-monooxygenase (Photinus pyralis) (UniProt P08659); assay: Primary firefly luciferase (FLuc) qHTS assay for identification of artifact compounds. (AID 1845220); note: nearly all actives have a fitted effect of over 60% in size;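 for activity change, negative = inhibition: series mostly up to about 54 µM; plate controls were DMSO vehicle for no effect and no enzyme for full effect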
Summary of the method: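 Compounds sat 15 min at room temperature with 10 uM luciferin and 10 uM ATP (pH 7.6 Tris acetate). Firefly luciferase (10 nM final) was then added, and luminescence was read 5 min later. Data normalized to no-enzyme and DMSO controls were Hill-fitted.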

[4] = test system: Nanoluciferase (engineered Oplophorus gracilirostris luciferase); assay: Primary Nanoluciferase (NLuc) qHTS assay for identification of artifact compounds. (AID 1845222);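 note: series mostly up to about 54 µM; 0% = DMSO and -100% = no enzyme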
Summary of the method: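 Luminescence from secreted NLuc (filtered, 1:55-diluted S16 cell medium) read 5 min after Nano-Glo substrate; compounds preincubated 15 min, RT. Hill fits of inhibition normalized to DMSO and no-enzyme.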

[5] = Primary redox qHTS assay for identification of artifact compounds. (AID 1845223);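 note: 0% = DMSO and 100% = reference compound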
Summary of the method: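 Amplex Red (25 uM) and HRP (250 mU/mL) in HBSS, with compounds for 15 min, then 250 uM DTT for 30 min, room temperature, dark. Fluorescence 525/598 nm read; normalized to DMSO and 10 uM DA3003; Hill fit.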

Sequence of Phospholipid hydroperoxide glutathione peroxidase GPX4 (Homo sapiens) (P36969 whole entry, looked up): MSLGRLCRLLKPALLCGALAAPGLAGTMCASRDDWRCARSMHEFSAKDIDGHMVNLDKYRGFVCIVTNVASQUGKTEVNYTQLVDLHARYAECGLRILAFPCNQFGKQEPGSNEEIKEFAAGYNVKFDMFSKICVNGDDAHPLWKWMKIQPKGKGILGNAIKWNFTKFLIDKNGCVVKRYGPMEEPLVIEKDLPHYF
Sequence of Glutathione peroxidase 1 (Homo sapiens) (P07203 whole entry, looked up): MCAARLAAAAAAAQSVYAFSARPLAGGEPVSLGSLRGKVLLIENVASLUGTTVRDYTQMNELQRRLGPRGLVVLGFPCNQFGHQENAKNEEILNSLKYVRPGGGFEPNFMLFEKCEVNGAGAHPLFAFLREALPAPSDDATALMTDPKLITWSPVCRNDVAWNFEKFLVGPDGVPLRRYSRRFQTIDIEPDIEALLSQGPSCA

Cc1c(Cc2ccc3ccccc3n2)c2cc(F)ccc2n1CC(=O)O
inactive: Potency [1] | Potency [2] | Potency [3] | Potency [4] | Potency [5]

C[C@H]1[C@H](C)CC[C@]2(C(=O)OC3OC(CO)C(O)C(O)C3O)CC[C@]3(C(=O)O)C(=CCC4[C@@]5(C)CC[C@H](O[C@@H]6O[C@@H](C)[C@H](OC7OC(CO)C(O)C(O)C7O)[C@@H](O)[C@H]6O)C(C)(C)C5CC[C@]43C)[C@H]12 (stereo not given in full)
inactive: Potency [1] | Potency [2] | activity change, negative = inhibition [3] -5.72% [at 11.6 µM] | activity, negative = inhibition [4] 1.44% [at 11.6 µM]

CC/C=C\CC1C(CC(=O)O)CCC1OC1OC(CO)C(O)C(O)C1O (stereo not given)
inactive: Potency [1] | Potency [2] | Potency [3] | Potency [4] | Potency [5]

CC1OC(OC2C(OC3C(O[C@H]4CC[C@@]5(C)C(CC[C@]6(C)C5C(=O)CC5=C7CC(C)(C)CC(O)[C@]7(C)CC[C@]56C)C4(C)C)OC(C(=O)O)C(O)C3O)OCC(O)C2O)C(O)C(O)C1O (stereo not given in full)
inactive: Potency [1] | Potency [2] | activity change, negative = inhibition [3] 0.49% [at 11.6 µM] | activity, negative = inhibition [4] -10.9% [at 11.6 µM]

C[C@]1(O)CC[C@@H]2C(C(=O)O)=CO[C@@H](O[C@@H]3O[C@H](CO)[C@@H](O)[C@H](O)[C@H]3O)[C@@H]21
inactive: Potency [1] | Potency [2] | Potency [3] | Potency [4]

C=C(C(=O)OC)[C@]12O[C@@](C)(CC[C@@]3(O)/C(=C\C)C(=O)O[C@]3(C)C[C@@H]1OC(=O)C(CO)CN1CCCC1C(=O)O)CC2=O (stereo not given in full)
inactive: Potency [1] | Potency [2] | Potency [3] | Potency [4] | Potency [5]

C=C1CC2C(C)(CCC(=O)O)C(C(C)(C)O)CCC2(C)C2(C(=O)OC)C(=O)C(C)(O)C(=O)C12C (stereo not given)
inactive: Potency [1] | Potency [2] | Potency [3] | Potency [4]

COc1c2c(c(C)c3c1C(=O)OC3)OC1(C)CC(O)C34OC(OC)(CC(O)C3(C)C1C2)OC4(C)C (stereo not given)
inactive: Potency [1] | Potency [2] | Potency [3] | Potency [4]

O=C(O)c1cccc(C(=O)CCC2OC(n3cnc4c(=O)[nH]cnc43)C(O)C2O)c1 (stereo not given)
inactive: Potency [1] | Potency [2] | Potency [3] | Potency [4]

Nc1nc(COC(=O)c2ccc([N+](=O)[O-])cc2)nc(Nc2ccccc2)n1
inactive: Potency [1] | Potency [2] | Potency [3] | Potency [4] | Potency [5]

COc1ccc(/C=C/C(N)=O)cc1OC
inactive: Potency [1] | Potency [2] | Potency [3] | Potency [4] | Potency [5]

NC(Cc1c[nH]c2ccc(O)cc12)C(=O)O (stereo not given)
inactive: Potency [1] | Potency [2] | Potency [3] | Potency [4]

C=C1CC23CC1CCC2C12OC(=O)C(C)(C(O)C(O)C1O)C2C3C(=O)O (stereo not given)
inactive: Potency [1] | Potency [2] | Potency [3] | Potency [4] | Potency [5]

COC(=O)[C@@H](NC(=O)[C@H](CC(C)C)NC(=O)N(Cc1ccccc1)C[C@@H](O)[C@H](Cc1ccccc1)NC(=O)OC(C)(C)C)C(C)C
inactive: Potency [1] | Potency [2] | outcome [3] inactive [at 11.6 µM] | activity, negative = inhibition [4] -4.83% [at 11.6 µM] | redox activity (% of DA3003) [5] 19.1% [at 11.5 µM]

COC(=O)C1(O)C(OC(C)=O)CCC2C3(CC(c4ccoc4)OC3=O)C(C)=CCC21C(=O)OC (stereo not given)
inactive: Potency [1] | Potency [2] | Potency [3] | Potency [4] | Potency [5]

C=C(CCO[C@@H]1O[C@H](CO)[C@@H](O)[C@H](O)[C@H]1O)C(=O)O
inactive: Potency [1] | Potency [2] | Potency [3] | Potency [4] | Potency [5]

CC1(C(=O)O)CC[C@]2(C(=O)OC3OC(CO)C(O)C(O)C3O)CC[C@]3(C)C(=CCC4[C@@]5(C)CC[C@H](OC6OCC(O)C(O)C6OC6OC(CO)C(O)C(O)C6O)C(C)(C)C5CC[C@]43C)C2C1 (stereo not given in full)
inactive: Potency [1] | Potency [2] | activity change, negative = inhibition [3] 0.425% [at 11.6 µM] | activity, negative = inhibition [4] 1.15% [at 11.6 µM]

O=C(O)c1ccnc(-c2cc(C(=O)NCCc3ccccc3)ccn2)c1
inactive: Potency [1] | Potency [2] | Potency [3] | Potency [4]

CC(C)=CCC/C(C)=C/CO[C@@H]1O[C@H](CO[C@@H]2OC[C@](O)(CO)[C@H]2O)[C@@H](O)[C@H](O)[C@H]1O
inactive: Potency [1] | Potency [2] | Potency [3] | Potency [4] | Potency [5]

CC1(CO)CC(O)C2(C)CCC3(C)C(=CCC4C5(C=O)CCC(OC6OC(C(=O)O)C(O)C(O)C6OC6OC(C(=O)O)C(O)C(O)C6O)C(C)(C)C5CCC43C)C2C1 (stereo not given)
inactive: Potency [1] | Potency [2] | activity change, negative = inhibition [3] -10.9% [at 11.6 µM] | activity, negative = inhibition [4] -13.8% [at 11.6 µM]

Oc1ccc(CC2NCCc3cc(O)c(O)cc32)cc1 (stereo not given)
inactive: Potency [1] | Potency [2] | Potency [3] | Potency [4] | Potency [5]

COc1cc(/C=C/C(=O)O[C@@H]2C[C@](O)(C(=O)O)C[C@@H](O)[C@H]2O)ccc1O
inactive: Potency [1] | Potency [2] | Potency [3] | Potency [4] | Potency [5]

COC(=O)c1ccc(OC)cc1O[C@@H]1O[C@H](CO[C@@H]2OC[C@@H](O)[C@H](O)[C@H]2O)[C@@H](O)[C@H](O)[C@H]1O
inactive: Potency [1] | Potency [2] | Potency [3] | Potency [4] | Potency [5]

C[C@@H]1[C@H](O)[C@@H]2OC(=O)C3=C2[C@H](CCC3)[C@@]12C[C@@H](c1ccoc1)OC2=O
inactive: Potency [1] | Potency [2] | Potency [3] | Potency [4] | Potency [5]
